Results taken from PubChem BioAssay (NCATS).
Records with an inconclusive call do not appear. The source made the active and inactive calls. The call rests on the fitted dose curve; in most records, active means well fitted inhibition curve with a large enough effect; inconclusive means small, poorly fitted or top-dose-only effect; inactive means flat fitted curve, though single readings scatter.

Assays:
[1] = tested on: CRL-7250; experiment: Cytotoxic Profiling of Annotated Libraries Using Quantitative High-Throughput Screening (AID 1296008); conditions: Five cell lines viability, CellTiter-Glo ATP luminescence, 48-72 h; max response: hits give low values; on max response: on the % scale 0 is the no-effect control and ±100 the full control effect
Procedure, shortened: (§1)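 Compounds were pin-transferred onto cells and incubated 48 or 72 hr at 37 degree Celsius, 95% humidity. CellTiter-Glo was added, plates sat 10 min at room temperature, then ATP-coupled luminescence was imaged as the viability read-out.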

[2] = tested on: HaCat; experiment: as above; conditions: Five cell lines viability, CellTiter-Glo ATP luminescence, 48-72 h; max response: hits give low values
Procedure, shortened: as §1

[3] = tested on: KB-3-1; experiment: as above; conditions: Five cell lines viability, CellTiter-Glo ATP luminescence, 48-72 h; max response: hits give low values
Procedure, shortened: as §1

[4] = tested on: NIH3T3; experiment: as above; conditions: Five cell lines viability, CellTiter-Glo ATP luminescence, 48-72 h; max response: hits give low values
Procedure, shortened: as §1

[5] = tested on: HACAT; experiment: qHTS assay to identify novel small-molecules to repurpose for Merkel cell carcinoma treatment (AID 1296009); conditions: MCC and control cell lines, CellTiter-Glo viability, 72 h; at 44.8 µM (top of the series) unless noted
Procedure, shortened: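 Viability readout: ATP luminescence (CellTiter-Glo) after 72 hr drug exposure at 37 degree celsius. Dose-response format was 8 points for NPC and 11 points for MIPE; data normalized to in-plate controls.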

Measured: max response
Further: nearly all actives have a fitted effect of over 60% in size.

CN1CC2CN(c3ccc4oc5ccccc5c(=O)c4c3)CC2C1 (stereo not given)
inactive: [1] -0.983% | [2] | [3] -11.6% | [4] -10.4% | [5] inactive [at 17.4 µM]

O=C(Nc1ccc(N(Cc2ccsc2)C(=O)Cn2nnc3ccccc32)cc1)C1CC1
inactive: [1] -5.74% | [2] | [3] 6.41% | [4] 4.89% | [5]

C=C1CCC2C(C)(C)CCCC2(C)C1CC/C(C)=C\CO (stereo not given)
inactive: [1] 3.55% | [2] | [3] 1.75% | [4] | [5]

C=C1CC2OC(=O)C(=C)C2C(O)/C=C(\C)CCC1O (stereo not given)
inactive: [1] -0.668% | [2] | [3] 5.02% | [4] -10.3% | [5]

CCNC1(C(N)=O)CN(c2nc(C)nc3c(-c4ccc(Cl)cc4)c(-c4ccccc4Cl)nn23)C1
inactive: [1] -17.8% | [2] | [3] -14.3% | [4] -3.55% | [5]

CC(NCCCc1cccc(C(F)(F)F)c1)c1cccc2ccccc12 (stereo not given)
inactive: [1] 1.05% | [2] | [3] -6.75% | [4] 3.68% | [5] inactive [at 17.4 µM]

Cc1cc(NC(=O)NCCN2CCC(O)(Cc3ccccc3)CC2)c2ccccc2n1
inactive: [1] 2.34% | [2] | [3] -1.93% | [4] | [5]

CC(=O)OC1CC(C)(C(=O)O)CC2C3=CC(=O)C4C5(C)CCC(OC6OC(C(=O)O)C(O)C(O)C6OC6OC(C(=O)O)C(O)C(O)C6O)C(C)(C)C5CCC4(C)C3(C)CCC12C (stereo not given)
inactive: [1] -2.54% | [2] | [3] 3.1% | [4] 1.8% | [5] inactive [at 9.27 µM]

Cc1ccc(-c2ncc[nH]2)cc1NC(=O)c1ccc(OCc2ccccn2)cc1
inactive: [1] -5.69% | [2] | [3] -1.78% | [4] -1.84% | [5]

C[C@@H](NC(=O)c1ccc(C#Cc2cccc(F)c2)cn1)C(C)(C)O
inactive: [1] -12.8% | [2] | [3] 7% | [4] 2.74% | [5]

Cc1nc(C(=O)N2CCC[C@H]2Cc2nnc(-c3ccccc3)o2)c(-c2ccccc2F)s1
inactive: [1] | [2] | [3] | [4] 4.09% | [5]

COc1ccc2c(NC(=O)Nc3cccc(C(F)(F)F)n3)ccnc2c1
inactive: [1] -17.8% | [2] | [3] | [4] -6.75% | [5]

C/C=C(\C)C(=O)OC1C=C(C)CC(OC(=O)c2ccc(O)cc2)C2C1(C)CCC2(O)C(C)C (stereo not given)
inactive: [1] 1.09% | [2] | [3] 5.76% | [4] | [5] inactive [at 17.4 µM]

CCCn1cc2c(nc(NC(=O)Nc3ccc(OC)cc3)n3nc(-c4ccco4)nc23)n1
inactive: [1] 4.71% | [2] | [3] 9% | [4] | [5]

C=C1CC[C@@H]2[C@](C)(CO)[C@H](O)CC[C@@]2(C)[C@@H]1CC(O)C1=CCOC1=O (stereo not given in full)
inactive: [1] -6.08% | [2] | [3] | [4] | [5]

CC1(C)C2CCC(CO[C@@H]3O[C@H](CO[C@@H]4OC[C@](O)(CO)[C@H]4O)[C@@H](O)[C@H](O)[C@H]3O)C1C2 (stereo not given in full)
inactive: [1] 1.81% | [2] | [3] | [4] | [5] inactive [at 17.4 µM]

C=C1CCC[C@]2(C)CC/C(=C(/CO)C(=O)OC)C[C@@H]12
inactive: [1] -7.08% | [2] | [3] -2.83% | [4] 2.53% | [5]

CC1(C)Oc2ncnc(N)c2N=C1c1ccc(C23CCC(CC(=O)O)(CC2)CC3)cc1
inactive: [1] 1.74% | [2] | [3] -2.56% | [4] -15.7% | [5]

COC1=CC(=O)O/C1=C(/OC)[C@@H]1O[C@H]1c1ccccc1
inactive: [1] -14.3% | [2] | [3] -13.4% | [4] -27.3% | [5]

CC(C)[C@@H](c1ccc(C(F)(F)F)cc1CN(Cc1cc(C(F)(F)F)cc(C(F)(F)F)c1)c1nnn(C)n1)N1CCC(C(=O)O)CC1
inactive: [1] -8.05% | [2] | [3] -11.9% | [4] 4.8% | [5]

COc1ccc2c(c1O[C@H]1CCNC1)CCC2
inactive: [1] -1.86% | [2] | [3] -7.28% | [4] | [5]

CCC(C)/C=C(C)/C=C/C1=CC2=C(Cl)C(=O)C(C)(OC(C)=O)C(=O)C2(O)C(OC)O1 (stereo not given)
inactive: [1] | [2] | [3] | [4] | [5] inactive [at 17.4 µM]
